# Assay results published in the supplement of paper PMC10849652.
# Targets with a hit are over-represented here; the source holds about 7,900 in all. About 0.6% of all pairs of compound and target were hits. A number with no mark means an inactive call.
# Compound: C1CCN(C1)C(=O)NC2=CC=CC(=C2)NC3=NC=C(C(=N3)NCCC4=CN=CN4)Br
# Assay: log2 fold change, soluble protein after heating vs DMSO (PISA); higher = thermal stabilisation; K562 cells, 10 uM, 30 min; active = over 0.2 and 3.5 SD of the protein, either way, in both replicates (recomputed)
# How it was run: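 K562 cells at 2×10^6 cells/mL were treated for 30 min with 10 μM compound, and aliquots were heated for 3 min over 48°C-58°C before pooling. Extraction used PBS with 0.5% NP-40 at 4°C, and soluble protein was the supernatant after 21,000xg for 90 min, measured by TMTpro 16plex LC-MS/MS with channel sums equalised. Thermal stability values, relative to control samples and from duplicates, are log2 fold changes.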
# Chain of UniProt Q16539 (Q16539 whole entry, looked up): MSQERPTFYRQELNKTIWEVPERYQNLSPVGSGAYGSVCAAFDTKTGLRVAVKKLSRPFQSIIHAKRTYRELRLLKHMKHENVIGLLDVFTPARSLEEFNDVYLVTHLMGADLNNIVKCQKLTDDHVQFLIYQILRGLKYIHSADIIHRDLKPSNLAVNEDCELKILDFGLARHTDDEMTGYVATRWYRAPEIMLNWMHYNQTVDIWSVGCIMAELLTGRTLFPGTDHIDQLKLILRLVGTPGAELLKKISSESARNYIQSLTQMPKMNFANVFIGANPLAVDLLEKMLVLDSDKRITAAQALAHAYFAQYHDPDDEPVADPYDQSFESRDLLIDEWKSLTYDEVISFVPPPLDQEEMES
# Chain of UniProt Q9P244 (Q9P244 whole entry, looked up): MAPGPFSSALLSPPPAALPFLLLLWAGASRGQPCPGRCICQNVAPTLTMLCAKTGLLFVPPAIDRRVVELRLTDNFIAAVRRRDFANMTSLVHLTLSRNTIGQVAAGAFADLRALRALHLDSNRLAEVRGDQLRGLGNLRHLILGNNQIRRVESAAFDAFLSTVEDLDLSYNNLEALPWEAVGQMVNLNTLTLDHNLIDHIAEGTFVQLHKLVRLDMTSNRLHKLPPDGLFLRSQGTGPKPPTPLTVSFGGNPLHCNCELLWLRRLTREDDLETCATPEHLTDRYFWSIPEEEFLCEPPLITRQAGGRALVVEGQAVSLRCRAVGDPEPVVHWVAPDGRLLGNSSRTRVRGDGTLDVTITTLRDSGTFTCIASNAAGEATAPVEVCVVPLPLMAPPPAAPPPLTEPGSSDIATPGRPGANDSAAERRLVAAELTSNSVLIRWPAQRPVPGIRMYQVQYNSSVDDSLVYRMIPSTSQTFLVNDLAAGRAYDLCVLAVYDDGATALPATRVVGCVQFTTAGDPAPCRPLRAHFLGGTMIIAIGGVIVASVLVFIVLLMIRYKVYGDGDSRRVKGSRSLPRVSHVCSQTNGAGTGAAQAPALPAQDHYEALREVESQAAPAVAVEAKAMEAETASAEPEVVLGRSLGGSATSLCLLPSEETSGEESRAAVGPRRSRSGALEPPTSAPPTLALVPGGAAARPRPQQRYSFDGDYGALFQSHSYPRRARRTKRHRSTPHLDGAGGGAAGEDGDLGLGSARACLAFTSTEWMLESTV
# Chain of UniProt Q8TDD5 (Q8TDD5 whole entry, looked up): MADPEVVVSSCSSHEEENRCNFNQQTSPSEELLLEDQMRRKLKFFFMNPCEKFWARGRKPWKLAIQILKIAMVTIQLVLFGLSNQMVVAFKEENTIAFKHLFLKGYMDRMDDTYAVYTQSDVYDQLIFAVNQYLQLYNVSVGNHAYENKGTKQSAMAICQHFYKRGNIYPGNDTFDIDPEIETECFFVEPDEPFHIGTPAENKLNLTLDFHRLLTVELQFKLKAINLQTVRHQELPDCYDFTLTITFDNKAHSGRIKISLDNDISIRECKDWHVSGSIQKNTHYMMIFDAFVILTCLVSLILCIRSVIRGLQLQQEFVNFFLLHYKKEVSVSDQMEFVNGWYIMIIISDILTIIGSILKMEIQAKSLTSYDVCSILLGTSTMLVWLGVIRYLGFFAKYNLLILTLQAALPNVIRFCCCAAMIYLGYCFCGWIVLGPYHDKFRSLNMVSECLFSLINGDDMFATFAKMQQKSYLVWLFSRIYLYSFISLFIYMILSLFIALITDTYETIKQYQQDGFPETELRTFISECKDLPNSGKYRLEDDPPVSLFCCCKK
# Chain of UniProt Q13422 (Q13422 whole entry, looked up): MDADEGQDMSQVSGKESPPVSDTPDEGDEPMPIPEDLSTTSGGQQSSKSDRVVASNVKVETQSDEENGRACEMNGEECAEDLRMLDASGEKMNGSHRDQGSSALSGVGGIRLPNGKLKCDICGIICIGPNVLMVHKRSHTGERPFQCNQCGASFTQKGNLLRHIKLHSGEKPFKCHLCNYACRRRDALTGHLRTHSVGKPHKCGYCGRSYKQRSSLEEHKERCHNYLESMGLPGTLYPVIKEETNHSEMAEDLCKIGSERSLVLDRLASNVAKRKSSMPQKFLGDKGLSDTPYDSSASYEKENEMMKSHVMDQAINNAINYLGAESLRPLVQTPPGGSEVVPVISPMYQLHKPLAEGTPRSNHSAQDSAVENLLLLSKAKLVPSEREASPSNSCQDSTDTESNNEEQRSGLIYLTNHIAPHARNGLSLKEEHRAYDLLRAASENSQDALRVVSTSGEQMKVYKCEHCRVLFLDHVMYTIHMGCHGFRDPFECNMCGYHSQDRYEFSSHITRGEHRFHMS
# Chain of UniProt P55082 (P55082 whole entry, looked up): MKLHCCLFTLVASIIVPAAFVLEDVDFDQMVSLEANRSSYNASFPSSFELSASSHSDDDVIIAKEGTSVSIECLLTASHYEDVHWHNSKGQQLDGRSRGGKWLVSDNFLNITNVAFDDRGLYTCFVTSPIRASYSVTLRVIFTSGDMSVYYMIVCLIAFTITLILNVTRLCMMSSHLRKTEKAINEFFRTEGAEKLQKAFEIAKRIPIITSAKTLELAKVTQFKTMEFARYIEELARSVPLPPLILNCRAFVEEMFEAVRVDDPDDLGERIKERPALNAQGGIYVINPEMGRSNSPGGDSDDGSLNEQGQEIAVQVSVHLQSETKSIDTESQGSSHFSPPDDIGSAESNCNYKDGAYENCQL
# Chain of UniProt P52333 (P52333 whole entry, looked up): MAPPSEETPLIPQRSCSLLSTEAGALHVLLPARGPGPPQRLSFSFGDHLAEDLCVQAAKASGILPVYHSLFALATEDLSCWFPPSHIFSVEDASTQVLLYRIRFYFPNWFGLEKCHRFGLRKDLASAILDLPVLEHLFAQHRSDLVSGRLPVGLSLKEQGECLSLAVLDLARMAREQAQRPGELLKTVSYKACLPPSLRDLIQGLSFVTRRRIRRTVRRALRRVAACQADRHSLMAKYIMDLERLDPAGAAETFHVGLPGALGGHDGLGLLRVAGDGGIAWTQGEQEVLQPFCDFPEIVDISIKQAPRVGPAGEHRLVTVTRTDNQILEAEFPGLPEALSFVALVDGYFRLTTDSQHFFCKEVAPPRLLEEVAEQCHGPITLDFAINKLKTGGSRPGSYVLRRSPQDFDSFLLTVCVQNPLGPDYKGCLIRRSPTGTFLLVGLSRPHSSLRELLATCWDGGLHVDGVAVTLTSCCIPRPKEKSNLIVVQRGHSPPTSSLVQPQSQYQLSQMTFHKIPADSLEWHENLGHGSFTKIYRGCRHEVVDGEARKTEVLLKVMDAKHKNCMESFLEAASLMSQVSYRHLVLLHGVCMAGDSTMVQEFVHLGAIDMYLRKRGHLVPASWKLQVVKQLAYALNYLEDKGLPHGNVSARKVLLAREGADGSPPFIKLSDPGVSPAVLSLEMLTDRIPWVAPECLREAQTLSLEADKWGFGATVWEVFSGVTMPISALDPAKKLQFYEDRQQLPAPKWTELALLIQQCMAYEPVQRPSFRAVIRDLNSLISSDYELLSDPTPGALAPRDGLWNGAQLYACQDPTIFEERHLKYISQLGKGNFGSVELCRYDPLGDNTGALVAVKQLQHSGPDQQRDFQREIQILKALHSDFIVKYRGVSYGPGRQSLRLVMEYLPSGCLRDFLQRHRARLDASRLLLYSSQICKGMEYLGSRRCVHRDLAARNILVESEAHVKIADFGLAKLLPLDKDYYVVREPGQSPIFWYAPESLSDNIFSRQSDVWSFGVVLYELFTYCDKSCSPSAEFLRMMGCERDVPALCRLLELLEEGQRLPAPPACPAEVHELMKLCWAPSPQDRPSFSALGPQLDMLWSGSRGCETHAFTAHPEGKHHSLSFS
# Chain of UniProt Q7L590 (Q7L590 whole entry, looked up): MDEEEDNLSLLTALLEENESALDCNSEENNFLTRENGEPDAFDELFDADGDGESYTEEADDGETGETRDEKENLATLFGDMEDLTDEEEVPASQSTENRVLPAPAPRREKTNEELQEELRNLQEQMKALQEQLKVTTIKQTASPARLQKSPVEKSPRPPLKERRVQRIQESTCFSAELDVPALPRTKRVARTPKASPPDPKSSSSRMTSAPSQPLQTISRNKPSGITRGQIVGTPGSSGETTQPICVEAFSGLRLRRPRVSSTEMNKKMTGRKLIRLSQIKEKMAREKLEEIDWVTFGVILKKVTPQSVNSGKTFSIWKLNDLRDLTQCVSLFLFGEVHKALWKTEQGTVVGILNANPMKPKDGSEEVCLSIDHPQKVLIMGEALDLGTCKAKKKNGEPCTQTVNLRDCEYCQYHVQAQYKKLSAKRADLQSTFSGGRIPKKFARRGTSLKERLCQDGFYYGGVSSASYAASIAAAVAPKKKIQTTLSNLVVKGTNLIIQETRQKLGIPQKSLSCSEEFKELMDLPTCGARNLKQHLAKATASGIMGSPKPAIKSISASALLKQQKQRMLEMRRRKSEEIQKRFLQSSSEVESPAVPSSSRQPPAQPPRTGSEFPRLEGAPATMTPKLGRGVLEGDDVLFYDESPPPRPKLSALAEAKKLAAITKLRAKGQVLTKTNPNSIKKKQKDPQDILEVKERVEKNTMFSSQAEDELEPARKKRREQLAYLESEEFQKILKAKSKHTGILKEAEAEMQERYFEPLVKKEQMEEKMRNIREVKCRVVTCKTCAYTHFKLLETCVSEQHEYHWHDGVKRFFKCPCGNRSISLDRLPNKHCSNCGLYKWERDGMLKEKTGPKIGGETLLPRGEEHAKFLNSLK
# Chain of UniProt Q15759 (Q15759 whole entry, looked up): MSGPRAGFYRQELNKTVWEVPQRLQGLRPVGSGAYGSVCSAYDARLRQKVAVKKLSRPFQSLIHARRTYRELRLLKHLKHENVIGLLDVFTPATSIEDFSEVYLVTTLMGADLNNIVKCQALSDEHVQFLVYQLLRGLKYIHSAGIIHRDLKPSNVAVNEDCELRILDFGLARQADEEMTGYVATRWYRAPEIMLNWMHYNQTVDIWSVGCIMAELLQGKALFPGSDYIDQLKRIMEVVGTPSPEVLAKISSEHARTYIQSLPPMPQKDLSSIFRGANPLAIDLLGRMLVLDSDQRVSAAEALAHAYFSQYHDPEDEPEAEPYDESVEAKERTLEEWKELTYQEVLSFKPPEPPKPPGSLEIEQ
row,Target,log2 fold change
1,MED25 isoform 3 (UniProt Q71SY5),0.057
2,LMNA isoform 2 (UniProt P02545),-0.022
3,IKZF1 (UniProt R9R4D9),-0.055
4,MCOLN3 (UniProt Q8TDD5),0.053
5,MAPK14 (UniProt Q16539),0.051
6,LSR isoform 3 (UniProt Q86X29),-0.169
7,LRFN1 (UniProt Q9P244),-0.1
8,MAPK11 (UniProt Q15759),-0.56
9,MAP4K4 isoform 6 (UniProt O95819),-0.168
10,MFSD11 (UniProt O43934),0.06
11,ING5 (UniProt Q8WYH8),0.003
12,MAPRE3 isoform 2 (UniProt Q9UPY8),0.012
13,LRRCC1 (UniProt Q9C099),0.121
14,MAP4K2 (UniProt Q12851),-0.413
15,MFSD12 isoform 3 (UniProt Q6NUT3),-0.088
16,MFAP3 (UniProt P55082),-0.088
17,IGFBP3 isoform 2 (UniProt P17936),0.032
18,MAGEA8 (UniProt P43361),0.052
19,MCM10 (UniProt Q7L590),-0.153
20,IKZF1 isoform 2 (UniProt Q13422),-0.38 (active)
21,MGRN1 isoform 2 (UniProt O60291),0.008
22,JAK3 (UniProt P52333),0.059
